Screens as filed in PubChem BioAssay.
Hits are enriched below; roughly 19% of the tested compounds scored in any of these assays.
IL-1B inflam inh: inflammasome signaling inhibition, IL-1 beta readout; hit rate 4.7% among 360,000; THP-1 LPS/ATP IL-1B secretion, AlphaLISA, 16 h; active compounds read low; activity change, % at 57.5 µM; AID 743279; in the data active = activity change below about -50%; inconclusive = mostly about -30% to -49%
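Secreted IL-1B measured by AlphaLISA bead assay after 16 h compound exposure of THP-1 cells; compounds (final up to 57.5 uM) added 1 h before LPS (250 ng/mL) and ATP (1.25 mM) stimulation; lower signal means less secretion.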
DT40 TDP1 no CPT: qHTS for Inhibitors of human tyrosyl-DNA phosphodiesterase 1 (TDP1): qHTS in cells in absence of CPT | DT40 Tdp1-/- hTDP1 cells, no CPT, ATP luminescence, 48 h | hit rate 15% among 420,000 | AID 686978, 2013 | Potency, µM (doses to about 46.2 µM), for the others: at the top dose activity change, negative = growth inhibition, most hits filed as inhibitors; also: potency is read from the fitted curve at half-maximal effect; nearly all actives have a fitted effect of over 55% in size
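Growth of hTDP1-complemented DT40 Tdp1-knockout cells is measured by ATP luminescence after at least 48 hr compound exposure at 37 °C, with DMSO substituting for the 20 nM CPT used in the parallel screen.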
HT1080-NT tox: kills 2HG-producing HT-1080-NT fibrosarcoma cells; Potency, µM (doses to about 46.1 µM), inactives show at the top dose activity, negative = less viability, actives largely listed as cytotoxic; hit rate 1.6% among 360,000; HT-1080-NT fibrosarcoma viability, CellTiter-Glo ATP luminescence, 48 h;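 also: NT is the 2HG producing partner of a matched IDH1 knockdown line; potency is read from the fitted curve at half-maximal effect; 0% = DMSO-treated cells and -100% = media-only wells without cells; nearly all actives have a fitted effect of over 55% in size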
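Compounds were tested in concentration-response format on HT-1080-NT cells for 48 hours at 37 degrees C. Cell viability came from CellTiter-Glo luminescence; curves were classified by r2, response magnitude and activity.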
TDP1 cell CPT: growth inhibition of DT40 Tdp1-/-;hTDP1 cells with camptothecin (screen for TDP1 inhibitors); chicken DT40 Tdp1-/-;hTDP1 cells + 20 nM CPT, ATP luminescence, 48 h; Potency, µM (titrated, usually from 46.2 µM), for the others: at the highest dose activity change, negative = growth inhibition, hits mostly inhibitors; hit rate 12% among 420,000; also: potency is read from the fitted curve at half-maximal effect; nearly all actives have a fitted effect of over 55% in size
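Chicken DT40 Tdp1-/- cells stably complemented with human TDP1 were seeded at 400 cells/well in medium containing 20 nM camptothecin, exposed to pin-transferred compounds, and grown at 37 °C for at least 48 hr. Viability was read as ATP luminescence.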
HT1080 IDH1KD tx: toxicity to HT-1080 IDH1 knockdown cells (counter line) | AID 686971 | HT-1080 IDH1 knockdown viability, ATP luminescence, 48 h | Potency, µM (titrated, usually from 46.1 µM), for inactives: at the top dose activity, negative = toxicity, hits mostly cytotoxic | hit rate 2% among 360,000;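 also: potency is read from the fitted curve at half-maximal effect; 0% = DMSO wells and -100% = cell-free medium wells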
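Cytotoxicity counter-line: IDH1KD HT-1080, 48 h, CellTiter-Glo. Curves classed by r2, magnitude and activity.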
* = called active by the depositor; i = inactive; ? = inconclusive; . = not tested or not shown; [ ] = dose if it differs, or a comment. Unless noted, calls follow the shape of the dose curve; as a rule, active = well fitted curve in the direction sought with a large enough effect; inconclusive = small, poorly fitted or top-dose-only effect, or another doubt; inactive = no such curve, though single readings can be large; an effect the other way counts as inactive or inconclusive. Unless noted, % is scaled to controls: 0 for no effect and ±100 for the full control effect.

SMILES	IL-1B inflam inh	DT40 TDP1 no CPT	HT1080-NT tox	TDP1 cell CPT	HT1080 IDH1KD tx
O=c1[nH]c(C2CCN(S(=O)(=O)c3ccccc3C(F)(F)F)CC2)nc2c1nnn2Cc1ccccc1	-51*	?	?	?	?
Cc1ccsc1C(=O)Nc1nc2ccccc2[nH]1	51	?	?	?	?
CCCc1nnc(SCC(=O)NC2CC2)n1C	6	-8%	-5%	1%	12%
CCOc1ccc(-c2cc3c(=O)n(Cc4nc(-c5ccc(OC(C)C)cc5)oc4C)ccn3n2)cc1Cl	.	1%	.	-8%	.
O=C(O)CC1CCC(=C(Cl)Cl)C1 (stereo unspecified)	-74*	2.9µM*	?	1µM*	?
CCOC(=O)c1ccc(N2CCN(c3ccccc3F)CC2)c(NC(=O)Nc2ccccc2)c1	23	16µM*	1%	16µM*	-1%
CCN(C[C@H]1N[C@@](CC)(C(=O)OC)[C@H]2C(=O)N(Cc3ccccc3)C(=O)[C@@H]12)C(=O)c1ccc(F)cc1	-12	?	6%	-30%	11%
Cn1c(=O)c2c(-c3ccccc3)n(-c3ccccc3Br)cc2n(C)c1=O	-1	5.2µM*	-29%	4.6µM*	-23%
Cc1ccc(NC(=O)Cn2c(=O)n(Cc3ccco3)c(=O)c3ccc(C(=O)NC4CCCC4)cc32)c(C)c1	.	16µM*	.	16µM*	.
O=C(CSc1n[nH]c(-c2ccccc2)n1)N1CCOCC1	-22	-16%	15%	-13%	?
Cc1nc(OCC(=O)c2ccc(Cl)cc2)c(C#N)c2c1COC(C)(C)C2	-18	?	2%	?	3%
COc1ccc(C(=O)c2sc(Nc3ccccc3)nc2C)cc1	-70*	?	-18%	?	?
CCc1ccc(CN(C)C(=O)c2cc(COc3ccc(-n4cncn4)cc3)on2)cc1	?	15µM*	2%	?	1%
CC(C)(CNC(=O)c1cc([N+](=O)[O-])ccc1N1CCC(Cc2ccccc2)CC1)N1CCOCC1	-57*	?	-17%	?	-20%
CCC(Oc1ccccc1)C(=O)N1CCN(Cc2cc(=O)n3nc(-c4cccc(C)c4)sc3n2)CC1 (stereo unspecified)	.	23µM*	.	?	.
CC1(c2cccc(Br)c2)NC(=O)N(CC(=O)Nc2ccc(S(N)(=O)=O)cc2)C1=O (stereo unspecified)	20	-3%	-12%	-3%	-4%
CCc1ccc(NC(=O)C2CCN(S(=O)(=O)c3ccc4c(c3)CC(C)N4C(C)=O)CC2)cc1 (stereo unspecified)	23	10µM*	-3%	16µM*	-1%
CC[C@H](C)[C@H]1CNC(=S)N1CC1CCN(CCC23CC4CC(CC(C4)C2)C3)CC1	-63*	16µM*	-2%	?	2%
CCOC(=O)c1c(NC(=O)C(Sc2ccccc2)c2ccccc2)sc(C(=O)N(C)C)c1C (stereo unspecified)	-25	16µM*	-4%	?	?
CCc1nc2scc(-c3ccccc3)c2c(=O)n1N	-19	-30%	0%	-16%	8%
O=C(CSc1nnc(-c2ccncc2)n1-c1ccccc1)N1CCN(c2ccc(Cl)cc2)CC1	14	18µM*	10%	?	5%
Cc1ccc(Cc2c(C)nc3nc(SCC(=O)NCCCN4CCCCCC4)nn3c2C)cc1	-23	?	-15%	?	-14%
CC(=O)c1ccc(OCc2ccc(Oc3c(Cl)cccc3[N+](=O)[O-])cc2)cc1	0	?	-2%	?	19%
COc1ccc2c(-c3cc4ccc(OCc5ccc(F)cc5)cc4oc3=O)cc(=O)oc2c1	-9	12µM*	18%	7.3µM*	5%
CC(C)(C)NC(=O)C[C@H]1C[C@H](C(=O)N2CCCCC2)[C@@]2(CCc3ccccc3)c3[nH]c4cc(-c5ccco5)ccc4c3CCN2C1=O	0	23µM*	-5%	18µM*	-5%
SMILES	IL-1B inflam inh	DT40 TDP1 no CPT	HT1080-NT tox	TDP1 cell CPT	HT1080 IDH1KD tx
O=C(NC(=S)Nc1ccc(S(=O)(=O)Nc2ccccc2)cc1)C1CC1	1	-5%	7%	7%	8%
Cc1ccc(NC2=NC(=S)N(CC#N)C23CCCCC3)cc1	-15	?	-7%	-17%	-9%
COc1ccc(CCNC(=O)C(CCC(N)=O)NS(=O)(=O)c2ccc(Cl)cc2)cc1OC (stereo unspecified)	-11	18%	-2%	-1%	-1%
COCCCNC(=O)CSc1nc2ccccc2c(=O)n1Cc1ccc2c(c1)OCO2	0	-15%	0%	-10%	-26%
Cc1cccc(Nc2cc(C)nc3ccccc23)c1	-91*	?	-2%	-1%	-17%
O=C(NC1CCCCC1)C1CCCN1C(=O)Nc1ccccc1 (stereo unspecified)	19	7%	14%	3%	6%
O=C(NCc1ccc(F)cc1)c1ccc(Br)o1	-22	-21%	0%	9%	5%
O=C(COc1ccccc1[N+](=O)[O-])Nc1ccc(NC(=O)c2cc3ccccc3o2)cc1	-12	?	-10%	23µM*	-22%
COCCn1nnnc1C(c1cc2cc(C)ccc2[nH]c1=O)N1CCCCCC1 (stereo unspecified)	-25	-15%	-9%	-11%	2%
O=C(CC1C[C@H](C(=O)N2CCCCC2)[C@@]2(CCc3ccccc3)c3[nH]c4ccccc4c3CCN2C1=O)NCCc1ccccn1 (stereo partly specified)	?	16µM*	9%	23µM*	7%
Cn1c(=O)c2c(nc(CN3CCc4ccccc4C3)n2CC(=O)c2ccccc2)n(C)c1=O	10	26µM*	?	18µM*	?
Cc1ncoc1C(=O)N1CCCC(C(=O)c2ccc(-c3ccccc3)c(F)c2)C1 (stereo unspecified)	-9	?	-12%	?	-3%
CCCNC(=O)C1CCN(S(=O)(=O)c2ccc3c(c2)CCCN3C(C)=O)CC1	.	?	.	-28%	.
Cc1ccc(OCC(O)Cn2c(=N)n(CCN3CCCCC3)c3ccccc32)cc1 (stereo unspecified)	-50*	23µM*	16µM*	5.2µM*	?
NS(=O)(=O)c1cccc(NC(=O)CCN2C(=O)C3CCCCC3C2=O)c1 (stereo unspecified)	24	-3%	-1%	0%	-1%
CCc1cc(C(=O)NCC(c2cccs2)N2CCOCC2)sc1C (stereo unspecified)	12	23µM*	-7%	?	-8%
NC(COCc1ccccc1)c1csc(Nc2ccc(S(N)(=O)=O)cc2)n1 (stereo unspecified)	-10	?	-15%	?	-5%
Cc1ccc(-n2c(SCC(=O)N3CCOCC3)nnc2-c2cccnc2)cc1	-23	-6%	17%	1%	5%
Cc1ccc(Cn2ncc3c(N4CCN(C)CC4)ncnc32)cc1	2	10µM*	-8%	?	-4%
Cc1nn(-c2ccc(F)cc2)c(Cl)c1/C=C/C(=O)N1CCNC(=O)C1	-14	-10%	16%	2%	-1%
COc1ccccc1N1CCN(C(c2cccs2)C(C)NC(=O)c2ccncc2)CC1 (stereo unspecified)	4	?	-5%	21µM*	0%
COc1ccc(-c2sc3cc(OC)c(OC)cc3c2C#CC(C)(C)O)cc1	-4	?	?	?	-13%
COCCN1CCN(C(=O)c2cnn(-c3nccc(-c4cc5ccccc5o4)n3)c2C2CC2)CC1	.	-25%	.	-2%[9.04 µM]	.
CC(C)CCNC(=O)c1onc(CSc2ccc(F)c(F)c2)c1C(=O)NCCC(C)C	-20	?	6%	?	0%
